Reference: PubChem BioAssay AID1159580 (chemical genetic matrix, 2015)
“And” between values parts separate entries of the source, which are not always exact repeats. Identical values can stand only once. The whole screen tested about 5,500 compounds, of which about 2,000 (36%) were called active. Inconclusive results (about 18%) are left out. Cut-off read from the data, not from the text of the source: active = normalized growth mostly below about 0.91 (no sharp cut-off); inconclusive = no clear call, values can overlap the other calls; inactive = mostly above about 0.92. The list shows a part of the results.

Test: chemical genetic growth profiling, strain panel (AID 1159580);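 note: tested at 20 µM; growth read once vehicle control cultures reached saturation at 30 °C; 1 = growth at the plate median or of vehicle wells; lower values mean less growth of the strain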
Conditions: S. cerevisiae deletion strains, growth OD
[1] = locus YAL013W, strain DEP1, active compounds read low

Measured: normalized growth

CNC(C)[C@H](O)c1ccccc1 (stereo not given in full)
inactive: [1] 1 | locus YAL021C, strain ccr4, active compounds read low 1.03 | locus YAL026C, strain drs2, active compounds read low 1.01 | locus YAL030W, strain snc1, active compounds read low 1.01 | locus YBL061C, strain skt5, active compounds read low 1.02 | locus YBR009C, strain hhf1, active compounds read low 0.977 | locus YBR021W, strain FUR4, active compounds read low 1.07 | locus YBR023C, strain chs3, active compounds read low 1.01 | locus YBR171W, strain sec66, active compounds read low 0.993 | locus YBR229C, strain ROT2, active compounds read low 1.01 | locus YBR231C, strain swc5, active compounds read low 1.01 | locus YBR279W, strain paf1, active compounds read low 1 | locus YCL011C, strain gbp2, active compounds read low 1.01 | locus YCL016C, strain dcc1, active compounds read low 1.04 | locus YCL029C, strain bik1, active compounds read low 1 | locus YCL061C, strain MRC1, active compounds read low 0.995 | locus YCL069W, strain vba3, active compounds read low 0.986 | locus YCR088W, strain abp1, active compounds read low 0.989 | locus YDL005C, strain med2, active compounds read low 0.999 | locus YDL035C, strain GPR1, active compounds read low 1.05 | locus YDL040C, strain nat1, active compounds read low 1 | locus YDL074C, strain BRE1, active compounds read low 1.02 | locus YDL101C, strain DUN1, active compounds read low 1.01 | locus YDL134C, strain PPH21, active compounds read low 1.04 | locus YDL185W, strain tfp1, active compounds read low 0.991 | locus YDL192W, strain arf1, active compounds read low 0.998 | locus YDR001C, strain nth1, active compounds read low 0.996 | locus YDR069C, strain doa4, active compounds read low 1.02 | locus YDR101C, strain arx1, active compounds read low 1.02 | locus YDR137W, strain rgp1, active compounds read low 1 | locus YDR159W, strain sac3, active compounds read low 0.995 | locus YDR162C, strain NBP2, active compounds read low 1.02 | locus YDR195W, strain ref2 1.01 | locus YDR297W, strain sur2, active compounds read low 1.01 | locus YDR318W, strain mcm21, active compounds read low 1 | locus YDR334W, strain swr1, active compounds read low 0.983 | locus YDR335W, strain msn5, active compounds read low 1.03 | locus YDR388W, active compounds read low 0.995 | locus YDR392W, strain spt3, active compounds read low 1.05 | locus YDR502C, strain sam2, active compounds read low 0.997 | locus YEL003W, strain gim4, active compounds read low 0.992 | locus YEL037C, strain rad23, active compounds read low 0.986 | locus YEL061C, strain CIN8 (second series), active compounds read low 0.993 | locus YEL061C, strain CIN8, active compounds read low 1.02 | locus YER015W, strain faa2, active compounds read low 1.01 | locus YER016W, strain bim1, active compounds read low 1.03 | locus YER110C, active compounds read low 0.986 | locus YER111C, strain swi4, active compounds read low 1 | locus YER155C, strain BEM2 (second series), active compounds read low 1.02 | locus YER155C, strain BEM2, active compounds read low 1.01 | locus YER167W, strain BCK2, active compounds read low 1.02 | locus YFR010W, strain ubp6, active compounds read low 0.96 | locus YGL078C, strain dbp3, active compounds read low 0.994 | locus YGL086W, strain mad1, active compounds read low 1.01 | locus YGL167C, strain pmr1, active compounds read low 1.01 | locus YGL173C, strain kem1, active compounds read low 1.01 | locus YGL227W, strain vid30, active compounds read low 0.994 | locus YGL240W, strain doc1, active compounds read low 0.993 | locus YGL248W, strain PDE1, active compounds read low 1.02 | locus YGL253W, strain hxk2, active compounds read low 1.01 | locus YGR078C, strain PAC10, active compounds read low 1.02 | locus YGR135W, strain pre9, active compounds read low 0.986 | locus YGR229C, strain SMI1, active compounds read low 1.02 | locus YGR252W, strain gcn5, active compounds read low 0.98 | locus YHR013C, strain ard1, active compounds read low 1.04 | locus YHR027C, strain rpn1, active compounds read low 0.998 | locus YHR030C, strain SLT2, active compounds read low 1.02 and 1.05 | locus YHR079C, strain IRE1 (second series), active compounds read low 1 | locus YHR079C, strain IRE1, active compounds read low 1.03 | locus YHR094C, strain hxt1, active compounds read low 0.989 | locus YHR129C, strain ARP1, active compounds read low 1.01 | locus YHR142W, strain chs7, active compounds read low 1 | locus YHR200W, strain rpn10, active compounds read low 0.999 | locus YIL066C, strain RNR3, active compounds read low 1.03 | locus YIL073C, strain SPO22, active compounds read low 0.991 | locus YIL125W, strain kgd1, active compounds read low 1 | locus YIR030C, strain dcg1, active compounds read low 1 | locus YJL092W, strain hpr5, active compounds read low 1 | locus YJL095W, strain BCK1 (second series), active compounds read low 1.01 | locus YJL095W, strain BCK1, active compounds read low 1.01 and 1.06 | locus YJL115W, strain asf1, active compounds read low 0.993 | locus YJL129C, strain trk1, active compounds read low 1.01 | locus YJL134W, strain LCB3, active compounds read low 1 | locus YJL154C, strain vps35, active compounds read low 0.986 | locus YJL164C, strain tpk1, active compounds read low 1.01 | locus YJL166W, strain qcr8, active compounds read low 1.01 | locus YJL168C, strain set2, active compounds read low 0.991 | locus YJL187C, strain SWE1 (second series), active compounds read low 1.01 | locus YJL187C, strain SWE1, active compounds read low 1.02 | locus YJR043C, strain POL32, active compounds read low 1.04 | locus YJR066W, strain TOR1, active compounds read low 0.972 | locus YKL009W, strain mrt4, active compounds read low 0.992 | locus YKL068W, active compounds read low 0.995 | locus YKL085W, strain MDH1 (second series), active compounds read low 1.03 | locus YKL085W, strain MDH1, active compounds read low 1.03 | locus YKL160W, strain elf1, active compounds read low 1.05 | locus YKL190W, strain CNB1, active compounds read low 1.01 | locus YKR001C, strain vps1, active compounds read low 0.997 | locus YKR026C, strain gcn3, active compounds read low 0.995 | locus YKR091W, strain srl3, active compounds read low 1 | locus YLL001W, strain dnm1, active compounds read low 1.02 | locus YLL026W, active compounds read low 1.02 | locus YLL041C, strain sdh2, active compounds read low 0.996 | locus YLR027C, strain aat2, active compounds read low 1.02 | locus YLR039C, strain RIC1, active compounds read low 0.978 | locus YLR058C, strain SHM2, active compounds read low 1.01 | locus YLR102C, strain apc9, active compounds read low 0.986 | locus YLR113W, strain HOG1, active compounds read low 1.08 | locus YLR221C, strain rsa3, active compounds read low 0.984 | locus YLR258W, strain gsy2, active compounds read low 1.03 | locus YLR262C, strain YPT6 (second series), active compounds read low 0.972 | locus YLR262C, strain YPT6, active compounds read low 0.983 | locus YLR268W, strain sec22, active compounds read low 0.993 | locus YLR320W, strain mms22, active compounds read low 0.994 | locus YLR330W, strain CHS5, active compounds read low 1.01 | locus YLR342W, strain FKS1 (second series), active compounds read low 1.05 | locus YLR342W, strain FKS1, active compounds read low 1.02 | locus YLR357W, strain rsc2, active compounds read low 0.958 | locus YLR370C, strain arc18, active compounds read low 1.03 | locus YLR371W, strain rom2, active compounds read low 0.987 | locus YLR384C, strain iki3, active compounds read low 0.995 | locus YLR418C, strain cdc73, active compounds read low 1.01 | locus YML016C, strain PPZ1, active compounds read low 1.01 | locus YML032C, strain rad52, active compounds read low 1 | locus YML120C, strain ndi1, active compounds read low 0.996 | locus YML124C, strain tub3, active compounds read low 0.991 | locus YMR058W, strain fet3, active compounds read low 0.999 | locus YMR078C, strain ctf18, active compounds read low 0.989 | locus YMR125W, strain sto1, active compounds read low 0.955 | locus YMR129W, active compounds read low 1.02 | locus YMR205C, strain PFK2, active compounds read low 1 | locus YMR223W, strain ubp8, active compounds read low 0.998 | locus YMR231W, strain pep5, active compounds read low 1 | locus YMR263W, strain SAP30, active compounds read low 1.01 | locus YMR307W, strain GAS1, active compounds read low 1.17 | locus YNL067W, strain RPL9B, active compounds read low 1 | locus YNL071W, strain lat1, active compounds read low 0.991 | locus YNL183C, strain NPR1, active compounds read low 0.982 | locus YNL209W, strain ssb2, active compounds read low 0.999 | locus YNL233W, strain BNI4, active compounds read low 1.02 | locus YNL248C, strain rpa49, active compounds read low 0.969 | locus YNL250W, strain rad50, active compounds read low 0.989 | locus YNL271C, strain bni1, active compounds read low 0.982 | locus YNL298W, strain CLA4, active compounds read low 1.02 | locus YNL307C, strain MCK1, active compounds read low 1 | locus YNL322C, strain KRE1 (second series), active compounds read low 1.01 | locus YNL322C, strain KRE1, active compounds read low 1.05 | locus YNR049C, strain mso1, active compounds read low 0.996 | locus YNR052C, strain pop2, active compounds read low 1 | locus YOL006C, strain TOP1, active compounds read low 1.16 | locus YOL012C, strain htz1 1.33 | locus YOL147C, strain pex11, active compounds read low 0.982 | locus YOR001W, strain rrp6, active compounds read low 0.934 | locus YOR061W, strain CKA2, active compounds read low 1.02 | locus YOR069W, strain VPS5, active compounds read low 1.01 | locus YOR070C, strain gyp1, active compounds read low 1.02 | locus YOR080W, strain dia2, active compounds read low 1.01 | locus YOR083W, strain WHI5, active compounds read low 1.04 | locus YOR106W, strain vam3, active compounds read low 1.03 | locus YOR136W, strain idh2, active compounds read low 1 | locus YOR144C, strain elg1, active compounds read low 0.995 | locus YOR184W, strain ser1, active compounds read low 1 | locus YOR231W, strain MKK1, active compounds read low 1.06 | locus YOR265W, strain rbl2, active compounds read low 1.01 | locus YOR270C, strain vph1, active compounds read low 0.952 | locus YOR290C, strain snf2, active compounds read low 1.06 | locus YOR316C, strain cot1, active compounds read low 0.995 | locus YPL051W, strain arl3, active compounds read low 1.03 | locus YPL055C, strain LGE1, active compounds read low 1.01 | locus YPL078C, strain atp4, active compounds read low 1.03 | locus YPL106C, strain sse1, active compounds read low 1.04 | locus YPL240C, strain hsp82, active compounds read low 0.992 | locus YPL256C, strain CLN2, active compounds read low 1.04 | locus YPR119W, strain clb2, active compounds read low 0.991 | locus YPR141C, strain kar3, active compounds read low 0.985 | locus YPR163C, strain tif3, active compounds read low 0.998 | locus YPR167C, strain met16, active compounds read low 0.99 | strain wtn01, active compounds read low 1

CC(=O)NCCc1ccc(O)c(O)c1
inactive: [1] 1.03 | locus YAL040C, strain CLN3, active compounds read low 1.01 | locus YDR363W, strain ESC2, active compounds read low 1.05 | locus YER002W, strain NOP16, active compounds read low 1 | locus YJR075W, strain HOC1, active compounds read low 1.02 | locus YNL128W, strain TEP1, active compounds read low 0.999 | locus YNL153C, strain GIM3, active compounds read low 0.986 | locus YNL175C, strain NOP13, active compounds read low 1.01 | locus YNL197C, strain WHI3, active compounds read low 1.01 | locus YNL224C, strain SQS1, active compounds read low 0.998 | locus YOR083W, strain WHI5 (second series), active compounds read low 1.02 | locus YPL241C, strain CIN2, active compounds read low 1.01
